Bioassay records as filed in PubChem BioAssay.
HCV inh – HCV inhibition | Huh7.5.1 HCVcc-Cre infection, luciferase reporter, 44 h | actives 3.4% (n = 340,000) | Potency, µM (doses to about 41.8 µM), inactives show at the highest dose activity change, negative = inhibition, usual class: inhibitors; note: potency is the fitted concentration of half-maximal effect; % is set by controls: 0 for no effect and ±100 for the full control effect
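Antiviral activity was scored by luciferase reporter output from cells infected with HCVcc-Cre (~0.5 moi) in presence of compound, 44 h infection period, cells seeded 1,000/well 4 h prior.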
Pf growth 96h – P. falciparum growth inhibition at 96 hour, primary screen for plastid delayed-death inhibitors; P. falciparum luciferase reporter growth, 96 h; Potency, µM (titrated, usually from 28.7 µM), for the others: at the top dose activity change, negative = inhibition, usual class: inhibitors; actives 6.9% (n = 320,000); note: potency is the fitted concentration of half-maximal effect; % is set by controls: 0 for no effect and ±100 for the full control effect
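Infected RBCs, 2% Hct / 0.05% parasitemia final; luciferase-reporter P. falciparum; cpd 96 h, 37 C, 5% CO2; luciferase detection reagent; luminescence.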
Sm TGR block – inhibitors of Schistosoma mansoni thioredoxin glutathione reductase; Q962Y6; purified TGR, DTNB reduction, TNB absorbance 405 nm; Potency, µM (top dose mostly 114 µM), inactives show at the highest dose activity change, negative = inhibition, usual class: inhibitors; actives 3% (n = 360,000); AID 485364; note: potency is the fitted concentration of half-maximal effect; % is set by controls: 0 for no effect and ±100 for the full control effect; nearly all actives have a fitted effect of over 60% in size
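Kinetic colorimetric format: TGR-catalysed, NADPH-driven DTNB reduction monitored via TNB absorbance. Enzyme dispensed at 20 nM; compound exposure 15 min at room temperature before reaction start.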
HCMV inh – inhibitors of human cytomegalovirus | AID 1259415 | activity change, negative = inhibition, % at 57.5 µM | actives 4.5% (n = 410,000) | HFF cells, HCMV-luciferase reporter, 72 h; active compounds read low; in the data active = activity change below about -60%; inconclusive = no clear call, values can overlap the other calls; inactive = above about -39%; note: % is set by controls: 0 for no effect and ±100 for the full control effect
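Luciferase read-out from HCMV-luciferase-infected HFFs (MOI 1 PFU/cell) 72 h post infection at 37C; compounds added after 16 h cell attachment; activity normalized between buffer-only basal and Salinomycin (10uM) inhibitor controls.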
SARS PLP yeast – SARS-CoV PLP inhibition in yeast | S. cerevisiae expressing SARS-CoV PLpro, growth rescue | Potency, µM (titrated, usually from 32.9 µM), for inactives: at the top dose activity, positive = growth rescue, usual class: activators | actives 0.19% (n = 330,000) | AID 485353; calls by dose curve; note: potency is the fitted concentration of half-maximal effect; 0% is about no effect; nearly all actives have a fitted effect of over 55% in size
Pf growth 48h – inhibits P. falciparum growth in the first generation, 48 h; actives 5.9% (n = 310,000); P. falciparum luciferase growth in erythrocytes, 48 h; Potency, µM (series often up to 28.7 µM), inactives show top-dose activity change, negative = inhibition, most hits filed as inhibitors; note: potency is the fitted concentration of half-maximal effect; % is set by controls: 0 for no effect and ±100 for the full control effect
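First compound was added to culture medium, then infected red cells at 0.1% parasitemia and 2% hematocrit (final). After incubation at 37 C under 5% CO2, luciferase detection reagent was dispensed and light output recorded.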
The depositor's hits bear a star; ? = inconclusive; . = no result shown. The list is not random: actives were taken first. Their share in the collection is about 15%. Unless noted, calls come from the whole dose curve; as a rule, active = well fitted curve in the direction sought with a large enough effect; inconclusive = small, poorly fitted or top-dose-only effect, or another doubt; inactive = no such curve, though single readings can be large; an effect the other way counts as inactive or inconclusive.

SMILES	HCV inh	Pf growth 96h	Sm TGR block	HCMV inh	SARS PLP yeast	Pf growth 48h
CCOc1ccc(C2CC(=O)n3nc(-c4ccc(C)cc4)nc3S2)cc1 (stereo not drawn)	.	.	7%	-3	.	.
CC(C)(C)NC(=O)N1c2ccccc2Sc2ccccc21	-3%	110%	-4%	-60*	2%	3%
Cc1cn2c(=O)cc(COc3cccc(NC(=O)c4ccccc4C)c3)nc2s1	.	.	1%	-69*	.	.
CC[C@]12C(=O)N(C)C[C@H]([C@@H]3C(=O)N(C)C(=O)[C@@H]31)N2C(=O)c1ccc(Cl)c(Cl)c1	17%	.	.	.	.	.
CCCCN1CC(COCc2ccccc2)Oc2cccc(Oc3ccc(F)cc3OC)c2S1(=O)=O (stereo not drawn)	.	.	.	-10	.	.
O=C(Nc1cccc(F)c1)/C(=C/c1ccco1)NC(=O)c1ccco1	-3%	-26%	45µM*	-36	-6%	-3%
COc1ccc(CNCc2cccc(Oc3ccccc3)c2)cc1	?	3.7µM*	1%	-27	-2%	73%
CCOC(=O)c1c(C)[nH]c(C(=O)N/N=C/c2cc([N+](=O)[O-])ccc2O)c1C	11µM*	?	-3%	4	-2%	?
c1csc(-c2csc3ncnc(NCCCN4CCOCC4)c23)c1	?	.	?	-67*	0%	?
CC(=O)Nc1cccc(NC(=O)C(=O)c2cn(CC(=O)N3CCCC3)c3ccccc23)c1	.	.	.	9	.	.
O=C(c1cnn(C(=O)CN2CCCC2=O)c1)c1ccccc1O	17%	-10%	-28%	0	-11%	32%
COc1ccc(NC(=O)NNS(=O)(=O)c2cc(C)ccc2C)cc1OC	9%	?	2%	-12	-5%	0%
COc1cccc(C(=O)NCC(c2ccc(N(C)C)cc2)N2CCc3ccccc32)c1 (stereo not drawn)	.	.	-4%	-68*	.	.
Cc1ccc(C(=O)Nc2ccc(Br)cc2)cc1S(=O)(=O)N1CCOCC1	.	.	-1%	?	.	.
CCC(C)(C)NC(=O)c1ccc(S(=O)(=O)N2CCCCCC2)cc1	1%	?	2%	-4	0%	?
Cc1c(Cl)cccc1-n1nnc(-c2nc(-c3ccc4c(c3)OCO4)no2)c1C	.	.	-3%	20	.	.
CN1/C(=C\C(=O)COC(=O)c2ccccc2O)C(C)(C)c2ccccc21	?	-16%	-5%	-8	-3%	-14%
CCOc1ccc(NS(=O)(=O)c2ccc3[nH]c4c(c3c2)CCCCC4)cc1	.	.	-1%	-103*	.	.
CCCOC(=O)c1ccc(Oc2cn[nH]c2-c2ccc(O)cc2O)cc1	8.9µM*	13µM*	-10%	?	-5%	?
COc1ccc(CNC2C[C@H]3CCCC(=O)N4CC[C@@H](C2)[C@@H]34)cc1 (stereo partly drawn)	-52%	.	.	6	2%	.
CCN(CC)S(=O)(=O)c1ccc(OCC(=O)NC(=O)Cc2ccccc2)c([N+](=O)[O-])c1	11%	?	-17%	-2	5%	3%
O=C(Cc1ccsc1-c1ccccc1)NO	10µM*	15%	4%	-32	2%	13µM*
Cc1ccc(/C=C/C(=O)NCCCN2CCN(CCCNC(=O)/C=C/c3ccc(C)o3)CC2)o1	4%	311%	-12%	-28	-5%	-25%
CCOC(=O)C1=C(c2ccccc2)NC(SCC(=O)Nc2cccc(C)c2)=C(C#N)C1c1ccco1 (stereo not drawn)	?	27%	-4%	3	9%	9.3µM*
CC(=O)c1ccc(NC(=O)c2cc(S(=O)(=O)N3CCOCC3)ccc2C)cc1	-22%	?	-12%	-15	-5%	2%
CN1CCc2nc(SCc3ccc(Cl)cc3)c(C#N)c(-c3cccs3)c2C1	?	.	.	-109*	.	.
